# Laboratory results: the supplement of paper PMC6555819
# Test system: LXRa:RXRa (NR concentration 270 nM, RXRa partner concentration 90 nM)
# Assay: PBM binding z-score (relative to random genomic background probes); higher = stronger binding; sequences stand for … in GC…GCGATTGACAGCGTAGAATGAAGG
# Method in brief: (§1)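 The probes on custom Agilent 4×180K protein-binding microarrays were double-stranded, with 34-nt variable regions bearing direct-repeat seeds, single-nucleotide variants, half-site ablations and random human genomic background sequences. Incubation lasted 1 h with ligand-free nuclear receptor dimers in PBS pH 7.4, 2% milk, 0.02% Triton X-100, 1 mM DTT, 0.2 mg/mL BSA and 0.4 mg/ml salmon testes DNA. Antibodies against each partner (one per run) detected bound dimers, and fluorescence scans were regression-normalized. Binding z-scores take the random background probes as reference.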
row,Sequence,PBM binding z-score
1,TAGCCTAGGTCATGGGCCAGTAGACCACGCGAAC,3.57
2,ATCGAAAGGTCGAGGTGATTATAGAGAAAGGGAA,3.62
3,CTCGAAAGGTCGGTAGAGGTGAGTATACGGATAA,2.01
4,CCTAGTAGGCCAGGGTCACTCAAGCATTTCGCTT,1.56
5,CCTTACGGGTCACTCCAGGCTATAGCATCGGAGT,5.59
6,CGAACTAGGTCAAGGTCAGTGAATCTCCGCACGC,3.81
7,AGAACGAGGGCACGCTGAGTTCATAGCAGAGTAG,3.15
8,GCCACTGGGGCATCAGCAGGTTACCATAACTTAA,-0.416
9,ACTAGTTGGTCAGCTGAGATCACACACAATTCGG,-0.166
10,ATTTACGGGTCAACGAGGTTATAGCACGCGTATA,5.96
11,TAGCCTAGGTCATTGGGCAAGTATAGTACGCATC,3.37
12,TCTCGGAGTACACGAAGGTCAGAGCTTTCCAGAG,0.884
13,AGAACGAGGGCACGGTGAGTTGATAGCAGAGTAG,0.775
14,TCAAGCAGGCCAGAGGGTCACTCAAGAGGTACGG,0.997
15,CAAACTAGGTCACAGAGGCCAAAGTCCGTGCGTA,3.79
16,CGTCAAAGTACAACTAAGGTAACGTAAAGCACGC,0.122
17,TCTTGTAGATCAAGCAGGTTAAGAAAGCCTGAGT,0.414
18,TCATATAGGTAATACAGGTAAAAGTCGGCATCTA,1.13
19,AATACAGGGTCACTAGGCCAGAATAGGTACGAAT,5.06
20,CGAACTAGGTCATTGACAGGAGAGTGAATAGTAA,2.65

row,Sequence,PBM binding z-score
1,ATATGTAGGTTGTCGGGTCATTCAGTTTGCGCAT,2.15
2,TAGCCTGGGTCATGGGCCAGTATACCACGCGAAC,2.34
3,CGTCCAAGGTCAAGGGTCAGTGAAGAGATGACGG,5.84
4,ATCGAAAGATCGACGAGGTGAGTATACACCGTTT,-0.16
5,TCTTGTAGATCAAGCAGGTTAAGATAGCCTGAGT,0.507
6,GCTACTAGTTGAAAGGGCAACCGAATGATTCTCG,0.67
7,TCCGACAGGTGAAGGTAACTCAGGTACGCAGTCG,1.48
8,ATGTGTAGGTTAGCTGGGGTCATTCAGACTAGGC,5.92
9,TATACAGGGTCAATGGCCAGAGTACGAATGTCGA,5.45
10,CGTCAAAGTTCAATGTAACGTAACAGAAAGCAGC,5.08
11,ATATGTAGGTTACATCCGGGTCGTTCAGGCTATG,2.86
12,CCCTACGGGTCACTGACAGGTTATAGCATTTGGA,4.24
13,AGTCAAAGTTCATCTAGGTAACGCAAGATATGCT,5.91
14,CGTCCAAGATCAATGCTAGGTCAGTGAAAGCATT,0.466
15,TAGCCTAGGTCATTCAGGAGCCAGTATAGAAAGC,3.63
16,CCTGCTAGGTCAATGTTCAGCTAAAGCAGCTCGC,2.39
17,TCCAGTAGGTTAGGGGCATTCAGAATGGCGTCGA,0.635
18,TCGCGGAGGACACGAAGGTCAGAGCTTTCCAGAG,0.953
19,CGAAGTAGGTCATCCAGGACAGTGAATACATTGA,3.19

# Test system: LXRa homodimer (NR concentration 270 nM)
# Assay: as above
# Method in brief: as §1
row,Sequence,PBM binding z-score
1,TAGCCTAGGTCATGGGCCAGTAGACCACGCGAAC,0.0345
2,ATCGAAAGGTCGAGGTGATTATAGAGAAAGGGAA,0.192
3,CTCGAAAGGTCGGTAGAGGTGAGTATACGGATAA,0.0371
4,CCTAGTAGGCCAGGGTCACTCAAGCATTTCGCTT,-0.322
5,CCTTACGGGTCACTCCAGGCTATAGCATCGGAGT,-0.324
6,CGAACTAGGTCAAGGTCAGTGAATCTCCGCACGC,1.23
7,AGAACGAGGGCACGCTGAGTTCATAGCAGAGTAG,1.02
8,GCCACTGGGGCATCAGCAGGTTACCATAACTTAA,-0.158
9,ACTAGTTGGTCAGCTGAGATCACACACAATTCGG,-0.172
10,ATTTACGGGTCAACGAGGTTATAGCACGCGTATA,2.29
11,TAGCCTAGGTCATTGGGCAAGTATAGTACGCATC,0.712
12,TCTCGGAGTACACGAAGGTCAGAGCTTTCCAGAG,-0.152
13,AGAACGAGGGCACGGTGAGTTGATAGCAGAGTAG,-0.352
14,TCAAGCAGGCCAGAGGGTCACTCAAGAGGTACGG,-0.238
15,CAAACTAGGTCACAGAGGCCAAAGTCCGTGCGTA,1.02
16,CGTCAAAGTACAACTAAGGTAACGTAAAGCACGC,0.142
17,TCTTGTAGATCAAGCAGGTTAAGAAAGCCTGAGT,-0.381
18,TCATATAGGTAATACAGGTAAAAGTCGGCATCTA,0.377
19,AATACAGGGTCACTAGGCCAGAATAGGTACGAAT,1.04
20,CGAACTAGGTCATTGACAGGAGAGTGAATAGTAA,0.0352

row,Sequence,PBM binding z-score
1,ATATGTAGGTTGTCGGGTCATTCAGTTTGCGCAT,1.45
2,TAGCCTGGGTCATGGGCCAGTATACCACGCGAAC,-0.426
3,CGTCCAAGGTCAAGGGTCAGTGAAGAGATGACGG,1.02
4,ATCGAAAGATCGACGAGGTGAGTATACACCGTTT,-0.368
5,TCTTGTAGATCAAGCAGGTTAAGATAGCCTGAGT,-0.257
6,GCTACTAGTTGAAAGGGCAACCGAATGATTCTCG,-0.0669
7,TCCGACAGGTGAAGGTAACTCAGGTACGCAGTCG,-0.467
8,ATGTGTAGGTTAGCTGGGGTCATTCAGACTAGGC,2.89
9,TATACAGGGTCAATGGCCAGAGTACGAATGTCGA,1.39
10,CGTCAAAGTTCAATGTAACGTAACAGAAAGCAGC,3.29
11,ATATGTAGGTTACATCCGGGTCGTTCAGGCTATG,0.557
12,CCCTACGGGTCACTGACAGGTTATAGCATTTGGA,0.501
13,AGTCAAAGTTCATCTAGGTAACGCAAGATATGCT,4.93
14,CGTCCAAGATCAATGCTAGGTCAGTGAAAGCATT,0.903
15,TAGCCTAGGTCATTCAGGAGCCAGTATAGAAAGC,0.522
16,CCTGCTAGGTCAATGTTCAGCTAAAGCAGCTCGC,-0.0143
17,TCCAGTAGGTTAGGGGCATTCAGAATGGCGTCGA,-0.245
18,TCGCGGAGGACACGAAGGTCAGAGCTTTCCAGAG,0.0426
19,CGAAGTAGGTCATCCAGGACAGTGAATACATTGA,1.2
